In paper PMC4336329 (PLoS ONE, 2015):
The campaign covered roughly 310,000 compounds. About 14,000 (4.5%) showed an effect of 50% or more. Effects have a minus sign here. This excerpt belongs to a sample that is enriched for strong results.

Target: human ether-à-go-go-related gene (hERG) potassium channel (human, UniProt Q12809)
Assay: primary screen, population patch clamp on CHO cells stably expressing hERG; higher = less effect of the substance
Method: Briefly, Chinese hamster ovary (CHO) cells stably expressing the hERG channel were dislodged from tissue culture flasks and dispensed into PPC plates. […] During the recording, background leak currents were estimated by a 100 ms step to -80 mV from an initial holding potential of -70 mV and subtracted from the subsequent current measurement. The campaign was conducted in two phases using slight differences in recording protocol. In the first phase, the initial voltage pulse used a 100 ms step to -30 mV from a holding potential of -70 mV, a 2 s conditioning step to +25 mV, and a 2 s test step to -30 mV. During the second phase of the screen, the potential during the conditioning step was raised to +45 mV. In both phases of the campaign, a secondary voltage pulse was applied using the same parameters as the second phase initial pulse. The initial and secondary pulses were applied in the absence of compound, and upon application of 1 μM and 10 μM test concentrations. […]
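Further: peak tail current of the secondary pulse compared with the same well before compound.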

Chain of human ether-à-go-go-related gene (hERG) potassium channel (Q12809 whole entry, looked up): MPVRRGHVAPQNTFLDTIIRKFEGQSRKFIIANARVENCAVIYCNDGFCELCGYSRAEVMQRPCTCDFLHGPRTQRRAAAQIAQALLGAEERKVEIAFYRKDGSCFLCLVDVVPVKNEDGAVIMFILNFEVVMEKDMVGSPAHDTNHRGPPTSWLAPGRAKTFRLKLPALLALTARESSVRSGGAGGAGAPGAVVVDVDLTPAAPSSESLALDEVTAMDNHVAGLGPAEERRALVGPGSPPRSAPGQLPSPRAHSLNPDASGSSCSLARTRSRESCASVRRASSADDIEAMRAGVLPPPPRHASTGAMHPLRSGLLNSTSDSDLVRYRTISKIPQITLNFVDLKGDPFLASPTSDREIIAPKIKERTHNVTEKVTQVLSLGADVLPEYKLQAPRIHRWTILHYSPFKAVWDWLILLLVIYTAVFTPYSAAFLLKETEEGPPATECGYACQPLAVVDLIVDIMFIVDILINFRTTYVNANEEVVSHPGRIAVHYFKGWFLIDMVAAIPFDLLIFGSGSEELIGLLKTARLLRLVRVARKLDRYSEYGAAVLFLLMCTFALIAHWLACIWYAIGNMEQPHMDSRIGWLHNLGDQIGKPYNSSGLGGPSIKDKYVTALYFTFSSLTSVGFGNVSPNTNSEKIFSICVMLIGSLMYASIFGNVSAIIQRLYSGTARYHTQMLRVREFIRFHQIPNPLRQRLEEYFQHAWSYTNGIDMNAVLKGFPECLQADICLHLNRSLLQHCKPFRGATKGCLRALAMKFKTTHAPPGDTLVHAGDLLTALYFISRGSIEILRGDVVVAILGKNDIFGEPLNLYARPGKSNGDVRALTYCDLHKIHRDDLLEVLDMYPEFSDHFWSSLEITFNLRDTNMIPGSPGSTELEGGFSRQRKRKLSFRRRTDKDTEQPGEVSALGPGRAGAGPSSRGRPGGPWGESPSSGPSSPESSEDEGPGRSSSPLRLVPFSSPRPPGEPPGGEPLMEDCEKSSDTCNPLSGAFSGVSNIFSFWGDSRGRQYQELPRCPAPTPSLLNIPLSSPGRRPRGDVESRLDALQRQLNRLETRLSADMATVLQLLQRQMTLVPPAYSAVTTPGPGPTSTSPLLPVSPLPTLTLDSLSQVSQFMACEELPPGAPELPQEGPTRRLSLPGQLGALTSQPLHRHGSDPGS

Compound	hERG current change (%, negative = inhibition) at 10uM [%]
O=C(Nc1cc([N+](=O)[O-])ccc1F)C1CC1	-4.7
CN(CC(=O)N1CCN(c2ccccn2)CC1)S(=O)(=O)c1ccc(Cl)cc1	-46.2
Cc1nc2ncnn2c(N2CCN(C(=O)c3cccc(F)c3)CC2)c1C	-49.3
COc1ccc(/C=N/NC(=O)C(=O)N2CCN(c3ccccc3OC)CC2)cc1	-27.6
CCCCCn1c(CN2CCN(C(=O)c3ccco3)CC2)nc2c1c(=O)n(C)c(=O)n2C	-60.5
Cc1n(C)c2cc(Cl)ccc2[n+]1Cc1ccccc1.[I-]	-3.49
CCC(=O)Nc1nc(CC(=O)Nc2ccccc2)cs1	18.2
CCOC(=O)c1cc2c(=O)n3ccccc3nc2n(Cc2ccco2)c1=NC(=O)c1ccc(OC)cc1	-54.3
Cc1ccc(C(=O)N2CCN(Cc3ccc4c(c3)OCO4)CC2)cc1C	-14.4
COc1ccc(S(=O)(=O)N2CCN(CC(=O)NC3CCCC3)CC2)cc1	0.823
O=C(NCc1ccc(Cl)cc1)C1CCN(S(=O)(=O)c2ccccc2)CC1	13
CCCc1cc(=O)oc2cc(C)cc(OCC(=O)NCc3ccncc3)c12	-69.5
O=C(NCC(=O)N(CC1CCCO1)C1(C(=O)NC2CCCC2)CCCCC1)c1ccccc1 (stereo not drawn)	3.96
CCC(=O)Nc1cccc(-c2nnc(-c3cccc(NC(=O)CC)c3)o2)c1	7.83
COc1ccc(NC(=O)CCC(=O)c2cccs2)cc1Cl	17.6
O=C(CNC(=S)N(Cc1ccccc1F)C1CCCCC1)NC1CC1	-4.74
CSc1ccc(C(=O)C2CCCN(Cc3cnc(SC)nc3)C2)cc1 (stereo not drawn)	-76.4
COc1cc(CNc2cccc(C(=O)O)c2)cc(Br)c1OCC(=O)NC(C)(C)C	2.52
Cc1ccc(C)c(OCC(O)CN2CCC(Cc3ccccc3)CC2)c1.Cl (stereo not drawn)	-67.6
COc1ccccc1-n1cnc2cc(C(=O)NC3CCCC3)ccc21	-65.5
CCOc1cc(/C=N/NC(N)=O)cc(Br)c1OCC(=O)Nc1ccccc1C	-65.7
CC(NC(=O)c1cccc(S(=O)(=O)N2CCc3ccccc32)c1)c1ccco1 (stereo not drawn)	-48
CC(NCCO)C(=O)C12CC3CC(CC(C3)C1)C2.Cl (stereo not drawn)	13.1

Compound	hERG current change (%, negative = inhibition) at 10uM [%]
O=C(CN1CCN(Cc2ccccc2)C1=O)NCc1cccs1	1.2
Cc1nc(NC(=O)CSc2nnc(Cn3nnc4ccccc43)n2C)sc1C	0.783
CN1/C(=C\C=C(C#N)C#N)C(C)(C)c2ccccc21	11.5
Fc1cccc(Cl)c1CSc1nnc2ccccn12	9.48
CN1CCN(C(=O)c2ccc3c(c2)NC(=O)C(N2CCOCC2)S3)CC1 (stereo not drawn)	3.85
O=C(Nc1cc(=O)[nH]c2ncnn12)c1ccccc1F	11
Cc1cc(C)cc(NC(=O)C(=O)NCCc2c[nH]c3ccccc23)c1	14.9
Cc1sc2nc(CN3CCOCC3)nc(N3CCC(C(N)=O)CC3)c2c1C	5.73
Cc1nc(CCNC(=O)CC2C(=O)NCCN2Cc2ccc(F)cc2)sc1C (stereo not drawn)	12.3
CC(C)C(CC(=O)N1CCCCC1)C1CCOC(C)(C)C1 (stereo not drawn)	-2.24
COc1cccc(C2CCCN2Cc2nc(-c3sccc3C)oc2C)c1 (stereo not drawn)	20.6
N#Cc1ccc(OCC(=O)N2CCN(S(=O)(=O)c3cccs3)CC2)cc1	-72.1
O=C(COC(=O)c1cc(-c2ccco2)nc2ccccc12)NCc1ccccc1	-11.3
COc1ccc(-c2nc(CN3CCN(Cc4ccccc4)CC3)c(C)o2)cc1	-42.2
COc1ccc(Cl)cc1NC(=O)COc1ccc(S(=O)(=O)N2CCOCC2)cc1C	10.8
Cc1ccc(NS(=O)(=O)c2cc([N+](=O)[O-])ccc2NNC(=S)Nc2cc(C)ccc2C)c(C)c1	-0.00412
CCCCn1c(=N)n(CC(O)COc2ccccc2)c2ccccc21 (stereo not drawn)	-73.1
CC(=C1C(=O)c2ccccc2C1=O)N1CCN(Cc2ccccc2)CC1	-26.6
Cc1c(C)n(C)c2ccc(C(=O)NCCCN3CCN(c4ccc(F)cc4)CC3)cc12	-66.6
CCS(=O)(=O)N1CCC(C(=O)c2ccc(Cl)cc2)CC1	-47.3
CC(C)=CC(=O)N1CCC(N2CCC(C(=O)N3CCOCC3)CC2)CC1	28.3
NCCNC(=O)c1c(NC(=O)c2ccccc2)sc2c1CCCC2	15.4
